# Measurements reported in PubChem BioAssay (NCATS).
# Where “and” joins values, the source holds several entries; their conditions need not be identical. Equal entries are not always repeated. Inconclusive results are not listed. Some structures have more than one record in an assay (separate samples or runs), and their calls can disagree. Calls of active or inactive are those of the source. Calls follow the shape of the dose curve; as a rule, active = well fitted cell-killing curve with a large enough effect; inconclusive = small, poorly fitted or top-dose-only effect, or effect the other way; inactive = no such curve, though single readings can be large or run the other way.
# Experiment: Viability qHTS for spleen associated tyrosine kinase inhibitor (SYKi) drug resistant MV4-11 cells (AID 1963824); also: nearly all actives have a fitted effect of over 35% in size
# Conditions: SYKi-resistant MV4-11 viability, CellTiter-Glo, 72 h; series mostly up to 45 µM; viability, % of control: at the top concentration
# Description: Department of Medicine, Hematology/Oncology
# University Hospital Frankfurt, Germany.
# Trials have shown promising clinical activity of the selective SYK inhibitor entospletinib in patients with high expressing HOXA9/MEIS1 acute leukemias. As the development of resistance mechanisms is a common problem in the use of targeted drugs, we performed a chemical library screen to identify drug sensitivities in SYK inhibitor resistant AML cells. […] Glucocorticoids are potent immunosuppressants which work in part by inhibiting the transcription of cytokine genes.
# Described herein is a viability screen to look for activity in the SYK inhibitor drug resistant cell line against four NCATS compound libraries (MIPE 5.0, NPC, NPACT, and Kinase) totaling 11372 compounds. Active hits were reacquired for confirmation and further secondary assay testing.
# SEQUENCE No. (e.g., 1, 2, 3, etc.); […] (e.g., Cells, Incubation, Reagent, etc.); VALUE; DESCRIPTION.
# 1; Media; 2uL; white, solid-bottom Corning assay plate.
# 2; Compounds; 23nL; Echo acoustic dispenser.
# 3; Cell; 5uL; 500 cells per well.
# 4: Incubation; 72hr; 37 C, 5% CO2, 95% humidity.
# 5; Reagent; 3uL; CellTiter-Glo reagent (Promega).
# 6; Incubation; 10min; room temperature.
# 7; Detection; Luminescence; ViewLux plate reader (PerkinElmer).
# NOTES (numbers refer to Sequence numbers above
# 1. Quantitative high-throughput screening (qHTS) of small molecule compounds was conducted on drug resistant SYKi MV4-11 cell line.
# 2. Twenty-three nanoliter of small molecule compounds were added to each assay plates using the Echo acoustic dispenser (Beckman Coulter).
# 3. Cells were seeded into the assay plates at a final density of 500 cells in 5uL of media per well using the Multidrop Combi dispenser.
# 4. Plates were covered with stainless steel gasketed lids and incubated for 72 hours at standard cell culture conditions.
# 5. Viability was assessed by adding 3uL of CellTiter-Glo detection reagent (Promega).
# 6. Plates were covered with gasket lids and incubated for 10 minutes at room temperature.
# 7. Luminescence was measured on a ViewLux plate reader (PerkinElmer).
# Potency is read from the fitted curve at half-maximal effect.
SMILES,Potency,"viability, % of control"
CN1CC[C@@H](NC(=O)Nc2ccc(C#N)cc2)C[C@@H]1c1nc2ccccc2[nH]1,18.6 µM (active),
Cc1[nH]cnc1-c1ccc(Cl)cc1,,90.6% (inactive)
C/C=C1\NC(=O)[C@H]2CSSCC/C=C\[C@H](CC(=O)N[C@H](C(C)C)C(=O)N2)OC(=O)[C@H](C(C)C)NC1=O,0.0074 µM (active),
Cc1ccc(N)cc1O,9.69 µM (active),
CC(=O)C1=CCC2C3CC=C4CC(O)CC(O)C4(C)C3C(O)CC12C (stereo not given),16.1 µM (active),
O=S(=O)(O)CCS,inactive,
Cc1ncc([N+](=O)[O-])n1CC(O)CN1CCOCC1 (stereo not given),,113% (inactive)
O=c1[nH]c2ccccc2n1CCCN1CCN(C(c2ccccc2)c2ccccc2)CC1,11.9 µM (active),
c1ccc(CC2=NCCN2)cc1,,87.6% (inactive)
NC(=O)c1cccnc1,,104% (inactive)
O=C(NC1CC1)c1cccc(-c2ccc3c(NC(=O)C4CC4)n[nH]c3c2)c1,4.68 µM (active),
CN(C)[C@@H]1C(=O)C(C(N)=O)=C(O)[C@@]2(O)C(=O)C3=C(O)c4c(O)ccc(Cl)c4[C@@H](O)[C@H]3C[C@@H]12,8.41 µM (active),
C=C(C(=O)O)[C@H]1C[C@]2(C)C(=O)CC[C@]23O[C@H]1C[C@@H]3C,,68.8% (inactive)
CCC1(O)CC2c3cc(OC)c(OC)cc3CCN2CC1CC(C)C (stereo not given),,106% (inactive)
O=C(COCC(=O)N1CCN(C(c2ccccc2)c2ccccc2)CC1)Nc1ccc(Cl)cc1C(=O)O,,89.4% (inactive)
CCC(CC)C(=O)OC12C(OC(=O)C(C)C)C(C)C3(O)C(C=C(CO)CC4(O)C(=O)C(C)=CC43)C1C2(C)C (stereo not given),0.01 µM (active),
CN1CCN(CCCN2c3ccccc3Sc3ccc(C(F)(F)F)cc32)CC1,6.99 µM (active) and 21.1 µM (active) and 11.8 µM (active),
N[C@H](CSC(c1ccccc1)(c1ccccc1)c1ccccc1)C(=O)O,14.8 µM (active),
CC(C)CC(=O)OC1OC=C(CO[C@@H]2O[C@H](CO)[C@@H](O)[C@H](O)[C@H]2O)C2CC(O)C(O)(CO)C12 (stereo not given in full),,83% [at 17.3 µM] (inactive)
C[C@@H]1C[C@H](O[C@@H]2O[C@H](CO[C@@H]3OC[C@](O)(CO)[C@H]3O)[C@@H](O)[C@H](O)[C@H]2O)CC(C)(C)[C@H]1/C=C/[C@@H](C)O,,68.9% [at 17.3 µM] (inactive)

SMILES,Potency,"viability, % of control"
C[C@@H]1COCCN1c1cc(C2(S(C)(=N)=O)CC2)nc(-c2ccnc3[nH]ccc23)n1 (stereo not given in full),1.18 µM (active) and 2.59 µM (active),
CC(C)n1c(/C=C/[C@H](O)C[C@H](O)CC(=O)O)c(-c2ccc(F)cc2)c2ccccc21,1.32 µM (active),
O=C(NO)c1ccc(C2=Nc3ccccc3Oc3ccccc32)cc1,2.95 µM (active),
O=C(Nc1ccc(Cl)cc1)C1CCCN(C(=O)c2cccc(-c3ccco3)c2)C1 (stereo not given),8.2 µM (active),
CC1(C)C[C@H]2C3=CCC4[C@@]5(C)CC[C@H](O[C@H]6O[C@H](C(=O)O)[C@@H](O)[C@H](O)[C@H]6O[C@H]6O[C@H](CO)[C@@H](O)[C@H](O)[C@H]6O[C@@H]6O[C@H](CO)[C@@H](O)[C@H](O)[C@H]6O)[C@](C)(CO)C5CC[C@@]4(C)[C@]3(C)CC[C@@]2(C)[C@H](O[C@@H]2OC[C@H](O)[C@H](OC3O[C@H](CO)[C@@H](O)[C@H](O)[C@H]3O)[C@H]2O)[C@@H]1O (stereo not given in full),,93.8% [at 9.25 µM] (inactive)
NC(=O)c1ccc2nc(-c3ccc(Oc4ccc(Cl)cc4)cc3)[nH]c2c1,2.95 µM (active) and 8.2 µM (active),
CCN(CC)CCNC(=O)c1c(C)[nH]c(/C=C2/C(=O)Nc3ccc(-c4csc(-c5ccccc5)n4)cc32)c1C,1.32 µM (active),
C/C=C(/C)C(=O)O[C@H]1C(C)=CC23C(=O)C(C=C(CO)[C@@H](O)[C@]12O)[C@H]1[C@@H](C[C@H]3C)C1(C)C (stereo not given in full),0.0083 µM (active),
C=C1C(=O)OC[C@H]2C(C(=O)O)=CC3CC(C)(C)C[C@@]132 (stereo not given in full),14.6 µM (active),
Nc1cc(C(F)(F)F)ccc1S,23.7 µM (active),
Clc1ccc2c(c1)C(N1CCNCC1)=Nc1ccccc1O2,13.3 µM (active) and inactive,
C=C[C@H]1[C@H](O[C@@H]2O[C@H](CO)[C@@H](O)[C@H](O)[C@H]2O)OC=C(C(=O)OC)[C@H]1C[C@@H]1c2cc(O)c(O)cc2CCN1C(C)=O,,98.8% [at 17.3 µM] (inactive)
NC(=NCc1ccccc1)NC(=O)c1nc(Cl)c(N)nc1N,5.25 µM (active),
COc1cc(C2Oc3c(O)cc(CCCO)cc3C2CO)ccc1O[C@H]1O[C@H](C)[C@@H](O)[C@H](O)[C@@H]1O (stereo not given in full),,90.1% [at 17.3 µM] (inactive)
CCOC(=O)[C@H](CCc1ccccc1)N[C@@H](C)C(=O)N1C(=O)N(C)C[C@H]1C(=O)O,inactive,
Oc1ccc(/C=C/c2cc(O)cc(O)c2)cc1,18.6 µM (active),
Oc1ccc(Cl)cc1Sc1cc(Cl)ccc1O,15 µM (active),
O=S(=O)(c1cccc2cnccc12)N1CCCNCC1,inactive,
C[N+](C)(C)CC(O)CC(=O)[O-] (stereo not given),,102% (inactive)
CCOC(=O)N1c2ccc(C(F)(F)F)cc2[C@@H](N(Cc2cc(C(F)(F)F)cc(C(F)(F)F)c2)C(=O)OC)C[C@H]1CC,7.42 µM (active),
